Each structure is given as a SMILES string. Results filed as inconclusive are left out. A call without a number means that no potency is given here. Calls of active or inactive are those of the source. The call rests on the fitted dose curve; in most records, active means well fitted inhibition curve with a large enough effect; inconclusive means small, poorly fitted or top-dose-only effect; inactive means flat fitted curve, though single readings scatter.

We go through two compounds from PubChem BioAssay AID2530 (National Center for Advancing Translational Sciences (NCATS), 2010).

The experiment addresses Luciferin 4-monooxygenase (Photuris pensylvanica) (UniProt Q27757). Description: Secondary Assay for Luciferase (Kinase-Glo TM) Inhibition Counterscreen. Here is the method:
NIH Chemical Genomics Center [NCGC] Malcolm Walkinshaw, Hugh Morgan, Linda Gilmore University of Edinburgh, UK MLPCN Grant: 1 R03 MH085697-01 NCGC Assay Overview: Luciferase (Kinase-Glo, Promega Corporation) was assayed for its ability to generate light using ATP and luciferin as substrates. The ATP concentration in the assay (10 uM) was within the linear range of enzyme activity for the assay conditions used. This assay was used as an counter screen for human pyruvate kinase M2 isoform.
NCGC Assay Protocol Summary: Four uL of substrate mix (final concentration, 50 mM imidazole pH 7.2, 50 mM KCl, 7 mM MgCl2, 10 uM ATP, 0.01% Tween 20, 0.05% BSA) was dispensed into white 1536 well plates. Twenty-three nL of compound was delivered by a pin tool and 2 uL of luciferase detection mix (Kinase-Glo, Promega)) was added. Following 8-minute incubation at ambient temperature, luminescence was measured by a ViewLux (Perkin Elmer) at 5 seconds exposure/plate. Data were normalized to the controls for basal activity (DMSO only) and 100% inhibition (40 uM SIB 1757) and curve fitting was performed using Hill equation.
For orientation: In Kinase-Glo more light means more ATP remaining.
Potency means the concentration at half of the fitted maximal effect.

Turning to `Cc1ccc(C(=O)n2c(N)nc3ccccc32)cc1`, the Potency is 11.6 µM (active).

On to `C[C@]12CC[C@@H]3c4ccc(O)c(O)c4CC[C@H]3[C@@H]1CC[C@@H]2O`, for which the Potency entry was “inactive”.
